Source: PMC7862700, “An all-to-all approach to the identification of sequence-specific readers for epigenetic DNA modifications on cytosine”

Key:
Test in all cases: DAPPL (digital affinity profiling via proximity ligation, sequencing); 10 mM Tris-HCl pH 7.5, 50 mM NaCl, 1 mM DTT, 4% glycerol, room temperature, 30 min; GST-TFs on glutathione beads, 16-mer random dsDNA library, 0.1% formaldehyde crosslink after washing; high values mean tight binding
FEV = target: T1, FEV (Homo sapiens, UniProt Q99581 1-238); settings: protein: recombinant; tags: N-terminal GST; dsDNA, one strand shown
T1 sequence: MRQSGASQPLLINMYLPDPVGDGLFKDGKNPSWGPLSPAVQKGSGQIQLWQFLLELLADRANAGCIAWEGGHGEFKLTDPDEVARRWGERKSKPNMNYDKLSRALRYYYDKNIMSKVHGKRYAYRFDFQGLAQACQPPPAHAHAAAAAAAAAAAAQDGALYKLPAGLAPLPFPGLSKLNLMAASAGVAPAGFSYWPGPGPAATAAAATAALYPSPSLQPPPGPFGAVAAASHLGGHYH
Procedure, shortened: (§1)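 Human transcription factors were made in yeast as GST fusions, captured on glutathione beads and barcoded with DNA. With a tag-only sample included, the pool was incubated with 200 nmole of a random double-stranded 16-mer DNA library in Tris/NaCl/DTT/glycerol buffer at room temperature for 30 min, then crosslinked with 0.1% formaldehyde after washing, ligated by proximity, amplified and sequenced. For binding signal, each hexamer's read frequency for a factor is divided by its frequency for the tag-only sample.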

ETV5 = ETV5 (Homo sapiens, UniProt P41161 1-510); settings: protein: recombinant; tags: N-terminal GST; dsDNA, one strand shown
Chain of ETV5 (P41161 whole entry): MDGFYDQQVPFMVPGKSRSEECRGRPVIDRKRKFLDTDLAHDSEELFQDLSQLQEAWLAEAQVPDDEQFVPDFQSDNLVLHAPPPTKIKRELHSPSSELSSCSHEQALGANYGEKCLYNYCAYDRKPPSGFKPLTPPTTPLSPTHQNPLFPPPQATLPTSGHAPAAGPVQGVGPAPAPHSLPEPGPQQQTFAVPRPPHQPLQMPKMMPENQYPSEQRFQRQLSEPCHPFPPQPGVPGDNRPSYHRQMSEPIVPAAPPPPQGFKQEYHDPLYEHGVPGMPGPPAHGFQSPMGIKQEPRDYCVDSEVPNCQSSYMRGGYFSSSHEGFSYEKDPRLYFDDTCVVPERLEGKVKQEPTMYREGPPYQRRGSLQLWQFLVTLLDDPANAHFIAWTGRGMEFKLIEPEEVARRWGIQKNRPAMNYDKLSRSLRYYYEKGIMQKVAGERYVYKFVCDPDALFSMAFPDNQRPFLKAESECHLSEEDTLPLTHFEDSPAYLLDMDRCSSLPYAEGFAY
Procedure, shortened: as §1

HSF1 = HSF1 (Homo sapiens, UniProt Q00613 1-529); settings: protein: recombinant; tags: N-terminal GST; chain copies: 3; dsDNA, one strand shown
Chain of HSF1 (Q00613 whole entry): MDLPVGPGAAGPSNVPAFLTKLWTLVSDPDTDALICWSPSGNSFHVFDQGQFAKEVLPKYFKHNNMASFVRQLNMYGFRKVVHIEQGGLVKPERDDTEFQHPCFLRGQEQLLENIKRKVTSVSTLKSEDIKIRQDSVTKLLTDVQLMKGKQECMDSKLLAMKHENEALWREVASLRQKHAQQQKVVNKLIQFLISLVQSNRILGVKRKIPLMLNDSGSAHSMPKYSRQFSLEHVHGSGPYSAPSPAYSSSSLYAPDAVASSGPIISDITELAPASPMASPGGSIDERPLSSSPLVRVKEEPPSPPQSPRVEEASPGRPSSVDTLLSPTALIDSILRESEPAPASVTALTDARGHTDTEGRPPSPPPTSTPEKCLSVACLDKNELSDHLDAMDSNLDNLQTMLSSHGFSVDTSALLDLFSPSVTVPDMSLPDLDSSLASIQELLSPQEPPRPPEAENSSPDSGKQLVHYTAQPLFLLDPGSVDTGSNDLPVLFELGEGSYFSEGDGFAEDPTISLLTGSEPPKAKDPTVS
Procedure, shortened: as §1

SPIC = target: T2, SPIC (Homo sapiens, UniProt Q8N5J4 1-248); settings: protein: recombinant; tags: N-terminal GST; dsDNA, one strand shown
T2 sequence: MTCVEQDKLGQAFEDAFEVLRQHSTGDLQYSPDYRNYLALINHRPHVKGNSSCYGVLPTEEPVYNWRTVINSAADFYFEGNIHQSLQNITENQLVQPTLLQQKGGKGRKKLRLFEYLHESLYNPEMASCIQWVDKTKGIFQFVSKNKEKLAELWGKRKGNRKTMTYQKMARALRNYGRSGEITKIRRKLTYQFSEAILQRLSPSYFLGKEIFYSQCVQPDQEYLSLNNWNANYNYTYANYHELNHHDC
Procedure, shortened: as §1

ELF4 = ELF4 (Homo sapiens, UniProt Q99607 1-663); settings: protein: recombinant; tags: N-terminal GST; dsDNA, one strand shown
Chain of ELF4 (Q99607 whole entry): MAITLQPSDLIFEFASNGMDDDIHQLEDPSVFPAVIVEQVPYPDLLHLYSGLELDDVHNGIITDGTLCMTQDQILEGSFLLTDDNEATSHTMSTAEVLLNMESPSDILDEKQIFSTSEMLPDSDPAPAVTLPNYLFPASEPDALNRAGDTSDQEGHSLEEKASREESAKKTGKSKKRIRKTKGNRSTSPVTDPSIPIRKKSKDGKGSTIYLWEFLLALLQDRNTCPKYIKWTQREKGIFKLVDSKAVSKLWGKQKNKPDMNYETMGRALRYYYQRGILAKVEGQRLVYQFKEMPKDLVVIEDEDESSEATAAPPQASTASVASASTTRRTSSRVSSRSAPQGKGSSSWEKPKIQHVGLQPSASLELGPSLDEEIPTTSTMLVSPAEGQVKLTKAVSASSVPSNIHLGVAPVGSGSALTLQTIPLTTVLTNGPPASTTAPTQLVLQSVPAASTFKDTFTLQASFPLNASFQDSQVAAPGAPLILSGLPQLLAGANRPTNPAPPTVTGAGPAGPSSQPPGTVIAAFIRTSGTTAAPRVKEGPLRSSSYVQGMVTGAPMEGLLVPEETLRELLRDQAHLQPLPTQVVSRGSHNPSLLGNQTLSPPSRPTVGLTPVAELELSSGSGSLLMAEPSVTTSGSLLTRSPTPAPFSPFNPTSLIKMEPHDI
Procedure, shortened: as §1

ELK4 = target: T3, ELK4 (Homo sapiens, UniProt P28324-2 1-405); settings: protein: recombinant; tags: N-terminal GST; dsDNA, one strand shown
T3 sequence: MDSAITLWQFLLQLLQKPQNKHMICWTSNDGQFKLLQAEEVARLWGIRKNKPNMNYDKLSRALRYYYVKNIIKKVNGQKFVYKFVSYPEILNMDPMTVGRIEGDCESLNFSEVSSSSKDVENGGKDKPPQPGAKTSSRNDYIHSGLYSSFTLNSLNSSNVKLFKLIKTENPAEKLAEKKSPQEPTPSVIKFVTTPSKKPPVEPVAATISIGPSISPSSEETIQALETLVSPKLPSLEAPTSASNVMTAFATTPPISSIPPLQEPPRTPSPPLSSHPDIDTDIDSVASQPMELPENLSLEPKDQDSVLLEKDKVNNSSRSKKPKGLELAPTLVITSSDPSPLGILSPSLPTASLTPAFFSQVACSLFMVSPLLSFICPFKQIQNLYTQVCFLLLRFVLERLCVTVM
Procedure, shortened: as §1

ETV2 = target: T4, ETV2 (Homo sapiens, UniProt O00321 1-342); settings: protein: recombinant; tags: N-terminal GST; dsDNA, one strand shown
T4 sequence: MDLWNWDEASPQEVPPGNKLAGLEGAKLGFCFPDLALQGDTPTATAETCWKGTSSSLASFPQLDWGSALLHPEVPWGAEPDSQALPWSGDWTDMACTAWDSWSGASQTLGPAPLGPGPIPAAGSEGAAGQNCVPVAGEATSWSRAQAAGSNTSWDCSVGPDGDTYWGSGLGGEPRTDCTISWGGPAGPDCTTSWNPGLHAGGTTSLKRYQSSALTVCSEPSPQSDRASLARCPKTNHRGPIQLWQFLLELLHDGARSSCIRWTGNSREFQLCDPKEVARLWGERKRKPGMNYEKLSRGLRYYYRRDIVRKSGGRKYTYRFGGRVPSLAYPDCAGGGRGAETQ
Procedure, shortened: as §1

ELF3 = target: T5, ELF3 (Homo sapiens, UniProt P78545 1-371); settings: protein: recombinant; tags: N-terminal GST; dsDNA, one strand shown
T5 sequence: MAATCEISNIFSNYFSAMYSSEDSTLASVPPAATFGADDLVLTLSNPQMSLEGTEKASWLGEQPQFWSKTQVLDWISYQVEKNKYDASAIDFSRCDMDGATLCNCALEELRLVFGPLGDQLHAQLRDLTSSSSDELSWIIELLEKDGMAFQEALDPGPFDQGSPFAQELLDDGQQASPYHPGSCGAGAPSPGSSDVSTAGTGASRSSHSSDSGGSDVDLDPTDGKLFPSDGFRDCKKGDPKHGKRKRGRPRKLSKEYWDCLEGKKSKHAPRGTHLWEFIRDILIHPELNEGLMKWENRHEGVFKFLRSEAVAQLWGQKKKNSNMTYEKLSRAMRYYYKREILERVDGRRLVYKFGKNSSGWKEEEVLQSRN
Procedure, shortened: as §1

CRX = CRX (Homo sapiens, UniProt O43186 1-299); settings: protein: recombinant; tags: N-terminal GST; dsDNA, one strand shown
Chain of CRX (O43186 whole entry): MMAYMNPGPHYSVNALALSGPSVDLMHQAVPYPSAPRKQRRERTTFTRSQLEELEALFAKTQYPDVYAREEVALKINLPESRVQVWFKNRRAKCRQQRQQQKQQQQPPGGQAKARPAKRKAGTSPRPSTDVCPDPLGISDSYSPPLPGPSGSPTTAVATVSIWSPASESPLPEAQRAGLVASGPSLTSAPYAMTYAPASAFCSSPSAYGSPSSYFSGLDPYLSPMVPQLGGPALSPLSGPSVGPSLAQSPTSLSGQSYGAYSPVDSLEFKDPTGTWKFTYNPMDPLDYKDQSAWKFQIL
Procedure, shortened: as §1

ETV1 = ETV1 (Homo sapiens, UniProt P50549 1-477); settings: protein: recombinant; tags: N-terminal GST; dsDNA, one strand shown
Chain of ETV1 (P50549 whole entry): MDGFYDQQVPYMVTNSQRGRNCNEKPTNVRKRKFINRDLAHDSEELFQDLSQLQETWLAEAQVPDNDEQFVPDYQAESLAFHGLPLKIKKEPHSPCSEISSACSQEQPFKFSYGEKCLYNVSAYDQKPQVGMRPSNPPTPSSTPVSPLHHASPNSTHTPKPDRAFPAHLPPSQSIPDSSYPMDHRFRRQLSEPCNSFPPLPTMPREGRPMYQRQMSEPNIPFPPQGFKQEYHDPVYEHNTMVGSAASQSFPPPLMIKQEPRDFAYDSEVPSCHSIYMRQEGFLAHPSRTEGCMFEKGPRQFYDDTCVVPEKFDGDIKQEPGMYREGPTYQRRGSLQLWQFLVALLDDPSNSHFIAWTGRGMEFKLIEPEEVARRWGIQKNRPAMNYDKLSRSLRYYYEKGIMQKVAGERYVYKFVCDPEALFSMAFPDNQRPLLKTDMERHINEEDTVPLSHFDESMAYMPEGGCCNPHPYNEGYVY
Procedure, shortened: as §1

ERF = target: T6, ERF (Homo sapiens, UniProt P50548 1-548); settings: protein: recombinant; tags: N-terminal GST; dsDNA, one strand shown
T6 sequence: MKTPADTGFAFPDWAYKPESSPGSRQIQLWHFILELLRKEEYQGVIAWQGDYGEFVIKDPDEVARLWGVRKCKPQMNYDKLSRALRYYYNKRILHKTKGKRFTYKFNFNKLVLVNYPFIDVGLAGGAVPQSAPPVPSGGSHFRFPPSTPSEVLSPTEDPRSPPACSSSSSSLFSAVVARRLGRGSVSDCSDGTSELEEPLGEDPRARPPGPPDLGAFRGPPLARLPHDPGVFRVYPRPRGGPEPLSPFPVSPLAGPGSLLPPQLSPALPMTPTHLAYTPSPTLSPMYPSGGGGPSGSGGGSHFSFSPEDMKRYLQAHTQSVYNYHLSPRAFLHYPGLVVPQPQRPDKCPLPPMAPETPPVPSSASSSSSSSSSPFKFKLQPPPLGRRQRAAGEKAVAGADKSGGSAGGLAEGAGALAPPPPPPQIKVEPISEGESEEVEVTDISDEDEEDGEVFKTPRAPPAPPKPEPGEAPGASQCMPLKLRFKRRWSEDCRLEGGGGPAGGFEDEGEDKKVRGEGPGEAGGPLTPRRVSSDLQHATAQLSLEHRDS
Procedure, shortened: as §1

ETV3L = target: T7, ETV3L (Homo sapiens, UniProt Q6ZN32 1-361); settings: protein: recombinant; tags: N-terminal GST; dsDNA, one strand shown
T7 sequence: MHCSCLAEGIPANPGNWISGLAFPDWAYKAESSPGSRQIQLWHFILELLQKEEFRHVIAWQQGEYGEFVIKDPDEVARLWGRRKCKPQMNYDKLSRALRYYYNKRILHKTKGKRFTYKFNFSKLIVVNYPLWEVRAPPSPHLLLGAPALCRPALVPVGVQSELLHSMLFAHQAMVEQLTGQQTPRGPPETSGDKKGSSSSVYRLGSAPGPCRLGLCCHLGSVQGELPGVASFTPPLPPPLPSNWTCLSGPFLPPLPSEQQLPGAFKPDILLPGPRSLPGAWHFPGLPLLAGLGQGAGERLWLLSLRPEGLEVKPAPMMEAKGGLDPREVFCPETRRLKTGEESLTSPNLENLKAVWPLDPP
Procedure, shortened: as §1

ETS2 = target: T8, ETS2 (Homo sapiens, UniProt P15036 1-469); settings: protein: recombinant; tags: N-terminal GST; dsDNA, one strand shown
T8 sequence: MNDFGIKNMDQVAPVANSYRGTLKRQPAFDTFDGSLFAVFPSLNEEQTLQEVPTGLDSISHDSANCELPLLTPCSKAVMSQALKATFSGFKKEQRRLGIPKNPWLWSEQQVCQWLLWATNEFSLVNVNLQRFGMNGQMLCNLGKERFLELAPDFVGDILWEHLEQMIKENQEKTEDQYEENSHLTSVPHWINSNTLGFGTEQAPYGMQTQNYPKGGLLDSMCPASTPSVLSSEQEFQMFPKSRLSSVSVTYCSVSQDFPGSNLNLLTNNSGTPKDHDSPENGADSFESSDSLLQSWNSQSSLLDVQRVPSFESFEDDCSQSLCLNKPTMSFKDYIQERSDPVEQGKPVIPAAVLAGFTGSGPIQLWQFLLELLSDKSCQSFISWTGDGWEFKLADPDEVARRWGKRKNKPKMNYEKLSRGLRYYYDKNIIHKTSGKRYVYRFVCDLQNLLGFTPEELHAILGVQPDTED
Procedure, shortened: as §1

SPDEF = target: T9, SPDEF (Homo sapiens, UniProt O95238 1-335); settings: protein: recombinant; tags: N-terminal GST; dsDNA, one strand shown
T9 sequence: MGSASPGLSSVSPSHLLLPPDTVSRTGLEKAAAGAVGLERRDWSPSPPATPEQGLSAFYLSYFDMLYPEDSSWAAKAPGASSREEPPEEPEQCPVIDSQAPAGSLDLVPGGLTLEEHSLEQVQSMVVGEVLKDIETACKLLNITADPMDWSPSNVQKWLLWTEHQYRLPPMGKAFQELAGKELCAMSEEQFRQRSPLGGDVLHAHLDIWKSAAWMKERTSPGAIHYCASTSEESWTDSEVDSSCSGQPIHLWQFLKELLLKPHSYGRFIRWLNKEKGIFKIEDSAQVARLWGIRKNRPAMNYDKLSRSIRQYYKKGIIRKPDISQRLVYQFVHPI
Procedure, shortened: as §1

ETV7 = target: T10, ETV7 (Homo sapiens, UniProt Q9Y603 1-341); settings: protein: recombinant; tags: N-terminal GST; dsDNA, one strand shown
T10 sequence: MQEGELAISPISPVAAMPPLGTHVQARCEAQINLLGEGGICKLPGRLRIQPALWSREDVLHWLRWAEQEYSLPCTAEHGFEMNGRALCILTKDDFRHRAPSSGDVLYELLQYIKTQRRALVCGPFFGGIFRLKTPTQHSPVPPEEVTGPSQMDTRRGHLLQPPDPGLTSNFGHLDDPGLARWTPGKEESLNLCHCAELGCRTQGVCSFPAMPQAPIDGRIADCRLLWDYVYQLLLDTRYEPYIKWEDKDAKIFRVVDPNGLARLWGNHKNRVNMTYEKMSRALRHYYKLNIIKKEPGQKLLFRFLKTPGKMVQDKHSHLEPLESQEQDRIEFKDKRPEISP
Procedure, shortened: as §1

ELF5 = target: T11, ELF5 (Homo sapiens, UniProt Q9UKW6-2 1-255); settings: protein: recombinant; tags: N-terminal GST; dsDNA, one strand shown
T11 sequence: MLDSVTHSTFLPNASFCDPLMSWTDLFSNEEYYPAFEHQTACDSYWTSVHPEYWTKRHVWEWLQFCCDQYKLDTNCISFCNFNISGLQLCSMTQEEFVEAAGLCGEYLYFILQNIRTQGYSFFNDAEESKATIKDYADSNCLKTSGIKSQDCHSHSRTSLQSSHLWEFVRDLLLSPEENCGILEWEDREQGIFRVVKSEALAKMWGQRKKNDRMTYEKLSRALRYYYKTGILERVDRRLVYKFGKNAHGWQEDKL
Procedure, shortened: as §1

ETV3 = target: T12, ETV3 (Homo sapiens, UniProt P41162-2 1-143); settings: protein: recombinant; tags: N-terminal GST; dsDNA, one strand shown
T12 sequence: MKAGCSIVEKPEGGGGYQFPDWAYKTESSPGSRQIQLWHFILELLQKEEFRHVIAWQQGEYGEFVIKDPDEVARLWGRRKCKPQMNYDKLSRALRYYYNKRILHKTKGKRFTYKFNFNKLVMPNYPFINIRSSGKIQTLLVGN
Procedure, shortened: as §1

ETV6 = ETV6 (Homo sapiens, UniProt P41212 1-452); settings: protein: recombinant; tags: N-terminal GST; dsDNA, one strand shown
Chain of ETV6 (P41212 whole entry): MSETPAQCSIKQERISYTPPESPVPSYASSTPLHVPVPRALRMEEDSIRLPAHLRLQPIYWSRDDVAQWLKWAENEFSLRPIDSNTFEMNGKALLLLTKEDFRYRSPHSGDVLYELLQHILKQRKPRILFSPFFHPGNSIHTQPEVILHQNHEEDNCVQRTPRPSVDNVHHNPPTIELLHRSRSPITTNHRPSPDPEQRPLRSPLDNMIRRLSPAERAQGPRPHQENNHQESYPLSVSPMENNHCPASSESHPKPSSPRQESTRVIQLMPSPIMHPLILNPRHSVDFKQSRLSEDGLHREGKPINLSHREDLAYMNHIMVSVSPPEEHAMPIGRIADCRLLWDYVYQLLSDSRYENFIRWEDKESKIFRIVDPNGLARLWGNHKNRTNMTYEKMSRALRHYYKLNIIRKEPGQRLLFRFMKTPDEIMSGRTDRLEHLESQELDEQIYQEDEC
Procedure, shortened: as §1

AATCTG
binding signal (FEV): 1.41 fold enrichment (6-mer frequency, TF over GST control)
binding signal (ETV5): 1.4 fold enrichment (6-mer frequency, TF over GST control)
binding signal (HSF1): 2.17 fold enrichment (6-mer frequency, TF over GST control)
binding signal (SPIC): 1.52 fold enrichment (6-mer frequency, TF over GST control)
binding signal (ELF4): 1.57 fold enrichment (6-mer frequency, TF over GST control)
binding signal (ELK4): 1.55 fold enrichment (6-mer frequency, TF over GST control)
binding signal (ETV2): 1.45 fold enrichment (6-mer frequency, TF over GST control)
binding signal (ELF3): 1.47 fold enrichment (6-mer frequency, TF over GST control)
binding signal (CRX): 2.75 fold enrichment (6-mer frequency, TF over GST control)
binding signal (ETV1): 1.58 fold enrichment (6-mer frequency, TF over GST control)
binding signal (ERF): 1.41 fold enrichment (6-mer frequency, TF over GST control)
binding signal (ETV3L): 1.39 fold enrichment (6-mer frequency, TF over GST control)
binding signal (ETS2): 1.52 fold enrichment (6-mer frequency, TF over GST control)
binding signal (SPDEF): 1.37 fold enrichment (6-mer frequency, TF over GST control)
binding signal (ETV7): 1.46 fold enrichment (6-mer frequency, TF over GST control)
binding signal (ELF5): 1.37 fold enrichment (6-mer frequency, TF over GST control)
binding signal (ETV3): 1.43 fold enrichment (6-mer frequency, TF over GST control)
binding signal (ETV6): 1.4 fold enrichment (6-mer frequency, TF over GST control)
